# Unmarked numbers belong to inactive results. Records with an inconclusive call do not appear. Entries that show only a call come without a potency. Activity calls are given as the source filed them. Unless noted, the call rests on the fitted dose curve; in most records, active means well fitted curve in the direction sought with a large enough effect in the repeat runs; inconclusive means weak or mixed curves; inactive means no such curve, though single readings can be large; an effect the other way counts as inactive or inconclusive.
# Assays:
# [1] = qHTS assay to identify small molecule antagonists of the glucocorticoid receptor (GR) signaling pathway - cell viability counter screen (AID 720693); further: nearly all actives have a fitted effect of over 55% in size
# [2] = qHTS assay for identifying genotoxic compounds that show differential cytotoxicity against isogenic chicken DT40 cell lines with known DNA damage response pathways - wild type cell line (AID 743012); further: nearly all actives have a fitted effect of over 60% in size; further: potency means the concentration at half of the fitted maximal effect
# How it was run: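 Cytotoxicity in repair-proficient parental chicken DT40 cells serves as the comparator for Rad54/Ku70- and Rev3-deficient lines. Cells were exposed to compounds for 40 h at 37 C/5% CO2, and ATP-based luminescence (CellTiter-Glo) measured viability.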
# [3] = qHTS assay for identifying genotoxic compounds that show differential cytotoxicity against isogenic chicken DT40 cell lines with known DNA damage response pathways - Rev3 mutant cell line (AID 743014); further: nearly all actives have a fitted effect of over 55% in size; further: potency means the concentration at half of the fitted maximal effect
# [4] = qHTS assay for identifying genotoxic compounds that show differential cytotoxicity against isogenic chicken DT40 cell lines with known DNA damage response pathways - Rad54/Ku70 mutant cell line (AID 743015); further: nearly all actives have a fitted effect of over 60% in size; further: potency means the concentration at half of the fitted maximal effect
# [5] = qHTS assay to identify small molecule antagonists of the androgen receptor (AR) signaling pathway using the MDA cell line - cell viability counter screen (AID 743041; further: nearly all actives have a fitted effect of over 45% in size)
# How it was run: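 qHTS viability read-out; MDA-kb2 AR-luc; R1881-stimulated; 16 h exposure at 37C, 0% CO2; CellTiter-Fluor, 30 min; fluorescence intensity.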
# [6] = qHTS assay to identify small molecule antagonists of the thyroid receptor (TR) signaling pathway - cell viability counter screen (AID 743064); further: nearly all actives have a fitted effect of over 50% in size; further: potency means the concentration at half of the fitted maximal effect
# How it was run: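 GH3.TRE-Luc cells, 4 h pre-plating; cpd + T3 1 nM final; 37 °C 23.5 h; CellTiter-Fluor 30 min; fluorescence read.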
# [7] = qHTS assay to identify small molecule antagonists of the thyroid receptor (TR) signaling pathway (AID 743065); further: nearly all actives have a fitted effect of over 55% in size; further: potency means the concentration at half of the fitted maximal effect
# How it was run: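 GH3.TRE-Luc rat pituitary cells carrying two TR response elements driving luciferase were plated for 4 h, given compound plus 1 nM T3 (final), and incubated 23.5 h at 37 C. ONE-Glo luminescence measured reporter inhibition; CellTiter-Fluor fluorescence tracked cytotoxicity.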
# [8] = system: thyroid hormone receptor (rat, GH3 cells); experiment: qHTS assay to identify small molecule agonists of the thyroid receptor (TR) signaling pathway (AID 743066; calls by dose curve)
# [9] = biological target: Estrogen receptor (Homo sapiens) (UniProt P03372); experiment: qHTS assay to identify small molecule antagonists of the estrogen receptor alpha (ER-alpha) signaling pathway (AID 743069; active means well fitted curve in the direction sought with a large enough effect in the signal ratio in the repeat runs, not every such curve was filed as active; the % refers to the signal ratio)
# Chain of Estrogen receptor (Homo sapiens) (P03372 whole entry, looked up): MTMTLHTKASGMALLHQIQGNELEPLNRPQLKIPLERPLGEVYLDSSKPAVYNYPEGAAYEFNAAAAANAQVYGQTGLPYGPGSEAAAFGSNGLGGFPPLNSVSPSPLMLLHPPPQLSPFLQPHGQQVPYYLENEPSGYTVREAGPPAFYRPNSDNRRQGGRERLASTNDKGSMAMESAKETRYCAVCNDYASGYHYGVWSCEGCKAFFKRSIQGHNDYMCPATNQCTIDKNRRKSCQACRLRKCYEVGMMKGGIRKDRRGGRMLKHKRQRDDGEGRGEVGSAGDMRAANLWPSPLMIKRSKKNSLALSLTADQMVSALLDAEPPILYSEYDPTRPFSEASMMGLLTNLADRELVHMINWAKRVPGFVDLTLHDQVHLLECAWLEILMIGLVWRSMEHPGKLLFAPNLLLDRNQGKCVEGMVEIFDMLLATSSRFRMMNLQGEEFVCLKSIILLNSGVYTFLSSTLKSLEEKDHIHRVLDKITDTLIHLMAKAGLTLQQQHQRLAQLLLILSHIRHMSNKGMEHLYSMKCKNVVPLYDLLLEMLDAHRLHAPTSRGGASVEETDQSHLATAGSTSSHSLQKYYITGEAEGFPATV
# How it was run: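 Screening used a UAS-driven beta-lactamase reporter integrated into HEK293 cells expressing ER-alpha, stimulated with 17beta-estradiol alongside test compounds over 18 hr at 37C; signal came from LiveBLAzer B/G FRET fluorescence.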
# [10] = qHTS assay to identify small molecule antagonists of the estrogen receptor alpha (ER-alpha) signaling pathway - cell viability counter screen (AID 743074; calls by dose curve; further: nearly all actives have a fitted effect of over 45% in size)
# [11] = biological target: Estrogen receptor (Homo sapiens) (UniProt P03372); experiment: qHTS assay to identify small molecule agonists of the estrogen receptor alpha (ER-alpha) signaling pathway (AID 743075; calls by dose curve)
# [12] = biological target: Estrogen receptor (Homo sapiens) (UniProt P03372); experiment: qHTS assay to identify small molecule agonists of the estrogen receptor alpha (ER-alpha) signaling pathway using the BG1 cell line (AID 743079); settings: BG1Luc4E2 cells, ERE-luciferase agonist, 22 h; further: nearly all actives have a fitted effect of over 20% in size; further: potency means the concentration at half of the fitted maximal effect
# [13] = qHTS assay to identify small molecule antagonists of the estrogen receptor alpha (ER-alpha) signaling pathway using the BG1 cell line (AID 743080; calls by dose curve;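 further: BG1 cells stimulated with 17beta-estradiol alongside compound; nearly all actives have a fitted effect of over 25% in size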)
# How it was run: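 BG1Luc4E2, endogenous ER-alpha, 4xERE-luc; 5 d charcoal-stripped FBS, phenol red free; 24 h plating; cpd + 17beta-estradiol 21.5 h, 37 C/5% CO2; CellTiter-Fluor viability 30 min, then ONE-Glo luciferase 30 min RT.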
# Aromatase (Homo sapiens) = Aromatase (Homo sapiens) (UniProt P11511); experiment: qHTS assay to identify aromatase inhibitors (AID 743083); further: nearly all actives have a fitted effect of over 55% in size
# Chain of Aromatase (Homo sapiens) (P11511 whole entry, looked up): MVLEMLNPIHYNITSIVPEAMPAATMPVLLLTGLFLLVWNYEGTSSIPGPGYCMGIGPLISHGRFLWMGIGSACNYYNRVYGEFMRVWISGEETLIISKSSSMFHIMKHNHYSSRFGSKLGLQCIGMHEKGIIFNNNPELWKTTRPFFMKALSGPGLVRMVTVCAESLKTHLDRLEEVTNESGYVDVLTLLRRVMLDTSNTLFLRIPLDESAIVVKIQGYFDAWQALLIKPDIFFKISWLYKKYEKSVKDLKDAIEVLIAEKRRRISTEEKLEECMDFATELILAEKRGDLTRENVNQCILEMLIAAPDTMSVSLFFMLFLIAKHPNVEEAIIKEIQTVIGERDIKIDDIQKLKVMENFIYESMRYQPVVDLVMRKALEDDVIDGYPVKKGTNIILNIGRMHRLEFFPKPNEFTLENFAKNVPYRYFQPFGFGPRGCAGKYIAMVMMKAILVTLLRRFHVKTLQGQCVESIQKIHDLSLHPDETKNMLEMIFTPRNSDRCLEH
# [14] = qHTS assay to identify small molecule antagonists of the androgen receptor (AR) signaling pathway - cell viability counter screen (AID 743033; further: nearly all actives have a fitted effect of over 45% in size)
# [15] = qHTS assay to identify small molecule antagonists of the estrogen receptor alpha (ER-alpha) signaling pathway using the BG1 cell line - cell viability counter screen (AID 743081);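 further: compound given together with 17beta-estradiol as the ER stimulus; nearly all actives have a fitted effect of over 45% in size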
# [16] = biological target: Androgen receptor (Homo sapiens) (UniProt P10275); experiment: qHTS assay to identify small molecule antagonists of the androgen receptor (AR) signaling pathway (AID 743035; active means well fitted inhibition curve with a large enough effect in the signal ratio in the repeat runs, not every such curve was filed as active; the % refers to the signal ratio)
# Chain of Androgen receptor (Homo sapiens) (P10275 whole entry, looked up): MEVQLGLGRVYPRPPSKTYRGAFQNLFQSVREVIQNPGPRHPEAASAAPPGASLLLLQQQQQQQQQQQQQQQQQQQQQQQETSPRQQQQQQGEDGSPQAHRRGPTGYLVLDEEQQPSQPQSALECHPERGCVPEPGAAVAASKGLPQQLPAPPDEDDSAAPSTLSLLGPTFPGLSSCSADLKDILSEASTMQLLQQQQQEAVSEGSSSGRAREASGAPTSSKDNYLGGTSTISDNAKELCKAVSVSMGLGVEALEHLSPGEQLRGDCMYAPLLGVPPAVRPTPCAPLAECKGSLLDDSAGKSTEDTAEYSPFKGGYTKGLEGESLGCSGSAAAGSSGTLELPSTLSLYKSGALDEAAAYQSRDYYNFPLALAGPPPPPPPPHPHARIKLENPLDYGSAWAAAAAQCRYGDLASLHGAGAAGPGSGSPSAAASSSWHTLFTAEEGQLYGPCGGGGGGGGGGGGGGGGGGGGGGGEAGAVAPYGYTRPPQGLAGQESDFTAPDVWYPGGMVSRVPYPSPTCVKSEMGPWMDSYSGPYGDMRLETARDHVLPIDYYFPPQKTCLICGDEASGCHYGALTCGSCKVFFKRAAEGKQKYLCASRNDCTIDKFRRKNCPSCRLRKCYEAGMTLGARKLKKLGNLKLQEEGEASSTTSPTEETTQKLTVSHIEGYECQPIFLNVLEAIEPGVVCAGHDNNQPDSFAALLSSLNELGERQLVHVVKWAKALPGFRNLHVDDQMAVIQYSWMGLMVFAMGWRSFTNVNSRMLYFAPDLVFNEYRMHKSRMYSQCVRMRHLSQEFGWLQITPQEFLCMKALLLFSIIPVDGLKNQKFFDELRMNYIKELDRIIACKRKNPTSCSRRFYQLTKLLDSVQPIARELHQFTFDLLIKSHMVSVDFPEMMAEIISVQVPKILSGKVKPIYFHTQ
# How it was run: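 Steps: seed AR-UAS-bla GripTite HEK293 cells, incubate 4 h at 37C; pin in test compound, then add agonist R1881; incubate 16 h at 37C; add LiveBLAzer B/G FRET substrate, 2 h at room temperature; read fluorescence.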
# [17] = biological target: Androgen receptor (Homo sapiens) (UniProt P10275); experiment: qHTS assay to identify small molecule agonists of the androgen receptor (AR) signaling pathway (AID 743036; active means well fitted activation curve with a large enough effect in the signal ratio in the repeat runs, with a control signal flat, not every such curve was filed as active; the % refers to the signal ratio)
# How it was run: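 AR-bla HEK293 cells, 2,000/well; 4 h preincubation 37C/5% CO2; compound (DMSO) 16 h at 37C; LiveBLAzer B/G FRET substrate 2 h RT; fluorescence intensity read-out.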
# [18] = biological target: Androgen receptor (Homo sapiens) (UniProt P10275); experiment: qHTS assay to identify small molecule agonists of the androgen receptor (AR) signaling pathway using the MDA cell line (AID 743040; further: nearly all actives have a fitted effect of over 20% in size)
# How it was run: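 Agonist activity is measured as luciferase luminescence in human MDA-kb2 cells whose MMTV reporter responds to both AR and GR. Compounds in DMSO incubate 16 h at 37C, 0% CO2, and ONE-Glo is read after 30 min.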
# [19] = biological target: Androgen receptor (Homo sapiens) (UniProt P10275); experiment: qHTS assay to identify small molecule antagonists of the androgen receptor (AR) signaling pathway using the MDA cell line (AID 743042; further: nearly all actives have a fitted effect of over 55% in size)
# How it was run: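 MDA-kb2 cells (human breast carcinoma, stably carrying an MMTV-luciferase reporter responsive to AR and GR) were plated at 3,000 cells/well and preincubated 5 hr at 37C, then given compound plus R1881 agonist for 16 h. ONE-Glo luminescence was read.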
smiles,measurement,setting,value
Cc1ncsc1CCCl,Potency,[1],inactive
same,Potency,[2],inactive
same,Potency,[3],inactive
same,Potency,[4],inactive
same,Potency,[5],inactive
same,Potency,[6],inactive
same,Potency,[7],inactive
same,Potency,[8],inactive
same,Potency,[9],inactive
same,outcome,[10],inactive
same,Potency,[11],inactive
same,activation,[12]; at 70.3 µM (top of the series),1.72%
same,Potency,[13],inactive
same,Potency,Aromatase (Homo sapiens),inactive
O=C1c2ccccc2C(=O)c2ccccc21,Potency,[1],inactive
same,Potency,[2],inactive
same,Potency,[3],inactive
same,Potency,[4],inactive
same,Potency,[14],inactive
same,Potency,[6],inactive
same,Potency,[8],inactive
same,Potency,[9],inactive
same,outcome,[10],inactive
same,Potency,[11],inactive
same,Potency,Aromatase (Homo sapiens),inactive
CCN(CC)c1nc(C)cc(OP(=S)(OC)OC)n1,Potency,[1],inactive
same,Potency,[2],48.6 µM (active)
same,Potency,[3],48.6 µM (active)
same,Potency,[4],48.6 µM (active)
same,Potency,[14],inactive
same,Potency,[5],inactive
same,Potency,[7],61.1 µM (active)
same,Potency,[8],inactive
same,Potency,[9],inactive
same,outcome,[10],inactive
same,Potency,[11],inactive
same,activation,[12]; at 70.3 µM (top of the series),4.15%
same,Potency,[13],inactive
same,Potency,[15],inactive
CCS(=O)(=O)C(C)(C)S(=O)(=O)CC,Potency,[1],inactive
same,Potency,[2],inactive
same,Potency,[3],inactive
same,Potency,[4],inactive
same,Potency,[5],inactive
same,Potency,[6],inactive
same,Potency,[7],inactive
same,Potency,[8],inactive
same,Potency,[9],inactive
same,outcome,[10],inactive
same,Potency,[11],inactive
same,activation,[12]; at 70.3 µM (top of the series),0.0569%
same,Potency,[13],inactive
same,Potency,[15],inactive
same,Potency,Aromatase (Homo sapiens),inactive
Oc1c(Cl)cccc1Cl,Potency,[1],inactive
same,Potency,[2],inactive
same,Potency,[3],inactive
same,Potency,[4],inactive
same,Potency,[14],inactive
same,Potency,[5],inactive
same,Potency,[6],inactive
same,Potency,[8],inactive
same,outcome,[10],inactive
same,Potency,[11],inactive
same,activation,[12]; at 70.3 µM (top of the series),20.4%
same,Potency,[13],inactive
same,Potency,[15],inactive
same,Potency,Aromatase (Homo sapiens),inactive
CCOP(=S)(Oc1cnc(C(C)(C)C)nc1)OC(C)C (stereo unspecified),Potency,[1],inactive
same,Potency,[2],54.5 µM (active)
same,Potency,[3],27.3 µM (active)
same,Potency,[4],48.6 µM (active)
same,Potency,[14],inactive
same,Potency,[5],inactive
same,Potency,[7],61.1 µM (active)
same,Potency,[8],inactive
same,outcome,[10],inactive
same,Potency,[15],inactive
N#CC(O)c1ccccc1 (stereo unspecified),Potency,[1],inactive
same,Potency,[2],inactive
same,Potency,[3],inactive
same,Potency,[4],inactive
same,Potency,[14],inactive
same,Potency,[5],inactive
same,Potency,[7],inactive
same,Potency,[8],inactive
same,outcome,[10],inactive
same,Potency,[15],inactive
same,Potency,Aromatase (Homo sapiens),inactive
CCOC(=O)NC(=S)Nc1ccccc1NC(=S)NC(=O)OCC,Potency,[1],inactive
same,Potency,[2],61.1 µM (active)
same,Potency,[3],30.6 µM (active)
same,Potency,[4],48.6 µM (active)
same,Potency,[14],inactive
same,Potency,[5],inactive
same,Potency,[6],inactive
same,Potency,[7],54.5 µM (active)
same,Potency,[8],inactive
same,Potency,[15],inactive
same,Potency,Aromatase (Homo sapiens),inactive
CC1CN1P(=O)(N1CC1C)N1CC1C (stereo unspecified),Potency,[1],inactive
same,Potency,[2],inactive
same,Potency,[3],inactive
same,Potency,[4],inactive
same,Potency,[5],inactive
same,Potency,[6],inactive
same,Potency,[7],inactive
same,Potency,[8],inactive
same,Potency,[9],inactive
same,outcome,[10],inactive
same,Potency,[11],inactive
same,activation,[12]; at 70.3 µM (top of the series),-10.3%
same,Potency,[13],inactive
same,Potency,[15],inactive
same,Potency,Aromatase (Homo sapiens),inactive
CNNC,Potency,[1],inactive
same,Potency,[2],inactive
same,Potency,[3],inactive
same,Potency,[4],inactive
same,Potency,[14],inactive
same,Potency,[5],inactive
same,Potency,[6],inactive
same,Potency,[8],inactive
same,Potency,[9],inactive
same,outcome,[10],inactive
same,Potency,[11],inactive
same,activation,[12]; at 95 µM (top of the series),-3.86%
same,Potency,[13],inactive
same,Potency,[15],inactive
same,Potency,Aromatase (Homo sapiens),inactive
ClCC(Cl)(Cl)Cl,Potency,[1],inactive
same,Potency,[2],inactive
same,Potency,[3],inactive
same,Potency,[4],inactive
same,Potency,[14],inactive
same,Potency,[5],inactive
same,Potency,[6],inactive
same,Potency,[9],inactive
same,outcome,[10],inactive
same,Potency,[11],inactive
same,activation,[12]; at 95 µM (top of the series),9.47%
same,Potency,[13],inactive
same,Potency,[15],inactive
same,Potency,Aromatase (Homo sapiens),inactive
CCN(CC)CCOC(=O)C(C)(c1ccccc1)c1ccccc1,Potency,[1],inactive
same,Potency,[2],8.41 µM (active)
same,Potency,[3],11.9 µM (active)
same,Potency,[4],23.7 µM (active)
same,Potency,[14],inactive
same,Potency,[5],inactive
same,Potency,[6],26.6 µM (active)
same,Potency,[8],inactive
same,outcome,[10],inactive
same,Potency,Aromatase (Homo sapiens),inactive
O=S(=O)(O)C(F)(F)C(F)(F)C(F)(F)C(F)(F)C(F)(F)C(F)(F)F,Potency,[1],inactive
same,Potency,[2],inactive
same,Potency,[3],inactive
same,Potency,[4],inactive
same,Potency,[14],inactive
same,Potency,[5],inactive
same,Potency,[6],inactive
same,Potency,[8],inactive
same,Potency,[9],inactive
same,Potency,[11],inactive
same,activation,[12]; at 70.3 µM (top of the series),-0.729%
same,Potency,[13],inactive
same,Potency,[15],inactive
same,Potency,Aromatase (Homo sapiens),inactive
CCCSC(=O)N(CCC)CCC,Potency,[1],inactive
same,Potency,[2],inactive
same,Potency,[3],inactive
same,Potency,[4],inactive
same,Potency,[14],inactive
same,Potency,[6],inactive
same,Potency,[7],inactive
same,Potency,[8],inactive
same,outcome,[10],inactive
same,Potency,[15],inactive
same,Potency,Aromatase (Homo sapiens),inactive
CC(Cl)(Cl)[N+](=O)[O-],Potency,[1],inactive
same,Potency,[2],inactive
same,Potency,[3],inactive
same,Potency,[4],inactive
same,Potency,[16],inactive
same,outcome,[17],inactive
same,Potency,[18],inactive
same,Potency,[5],inactive
same,outcome,[19],inactive
same,Potency,[6],inactive
same,Potency,[7],inactive
same,Potency,[8],inactive
same,Potency,[9],inactive
same,Potency,[11],inactive
same,activation,[12]; at 70.3 µM (top of the series),-5.99%
same,Potency,[13],inactive
same,Potency,[15],inactive
same,Potency,Aromatase (Homo sapiens),inactive
CN(N=O)C(N)=O,Potency,[1],inactive
same,Potency,[2],inactive
same,Potency,[3],inactive
same,Potency,[4],inactive
same,Potency,[14],inactive
same,Potency,[5],inactive
same,Potency,[6],inactive
same,Potency,[8],inactive
same,Potency,[15],inactive
same,Potency,Aromatase (Homo sapiens),inactive
CCOP(=S)(OCC)Oc1cc(-c2ccccc2)on1,Potency,[1],inactive
same,Potency,[2],68.6 µM (active)
same,Potency,[3],61.1 µM (active)
same,Potency,[4],68.6 µM (active)
same,Potency,[14],inactive
same,Potency,[5],inactive
same,Potency,[6],inactive
same,Potency,[8],inactive
same,Potency,[9],inactive
same,outcome,[10],inactive
same,Potency,[11],inactive
same,Potency,[12],68.6 µM (active)
same,Potency,[15],inactive
same,Potency,Aromatase (Homo sapiens),inactive
O=C1CN=C(c2ccccc2)c2cc([N+](=O)[O-])ccc2N1,Potency,[1],inactive
same,Potency,[2],inactive
same,Potency,[3],inactive
same,Potency,[4],inactive
same,Potency,[14],inactive
same,Potency,[5],inactive
same,Potency,[6],inactive
same,Potency,[8],inactive
same,Potency,[9],inactive
same,outcome,[10],inactive
same,Potency,[11],inactive
same,activation,[12]; at 70.3 µM (top of the series),-1.51%
same,Potency,[13],inactive
same,Potency,[15],inactive
same,Potency,Aromatase (Homo sapiens),inactive
O=C(NCO)NCO,Potency,[1],inactive
same,Potency,[2],inactive
same,Potency,[3],inactive
same,Potency,[4],inactive
same,Potency,[14],inactive
same,Potency,[5],inactive
same,Potency,[7],inactive
same,Potency,[8],inactive
same,Potency,[9],inactive
same,outcome,[10],inactive
same,Potency,[11],inactive
same,activation,[12]; at 95 µM (top of the series),2.29%
same,Potency,[13],inactive
same,Potency,[15],inactive
same,Potency,Aromatase (Homo sapiens),inactive

# From PubChem BioAssay (Tox21)
